This is an account of results in paper PMC10668032, “Altered binding affinity of SIX1-Q177R correlates with enhanced WNT5A and WNT pathway effector expression in Wilms tumor”.

Whole data set: some 33,000 sequences, median “e-score” near -0.053, cut for the highest 2% near 0.38. What follows is part of a selection rich in the highest values, with near analogues and random picks from the rest.

For the experiment, the target named is T1, SIX1 homeodomain (reference allele) (human, UniProt Q15475 108-198).
T1 sequence: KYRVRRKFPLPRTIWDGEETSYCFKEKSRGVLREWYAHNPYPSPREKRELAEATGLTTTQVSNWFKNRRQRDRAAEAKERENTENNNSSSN
As to the kind of experiment: universal protein binding microarray; Universal all-10-mer PBM (8x60K, AMADID 030236), 300 nM GST-tagged protein, Alexa Fluor 488 anti-GST; buffer, salt, pH and temperature not stated (as in Berger); high values mean tight binding. Particulars: protein: ivt; tags: N-terminal GST; dsDNA, one strand shown. Summed up:
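GST-tagged homeodomains were made by in vitro transcription/translation and quantified by anti-GST western blot against a recombinant GST standard curve. They were applied in duplicate at 300 nM final concentration to universal 'all 10-mer' protein binding microarrays (8×60K format). Binding was quantified as 8-mer E-scores with the Universal PBM Analysis Suite.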
On to GAAGGATA, for which the binding signal was determined as 0.268 ± 0.0478 E-score.

Turning to ATCTGTGC, the binding signal is 0.153 ± 0.0364 E-score.

AGGTGTAA: the binding signal amounted to 0.165 ± 0.116 E-score.

For CCCATGGG, the binding signal came to 0.152 ± 0.0229 E-score.

With ATGTCTCA, the binding signal amounted to 0.2 ± 0.0211 E-score.

TACTGCTA: the binding signal was determined as 0.189 ± 0.0325 E-score.

As to GATCGACC, the binding signal worked out at 0.162 ± 0.12 E-score.

Turning to CGTCGATC, the binding signal worked out at 0.157 ± 0.105 E-score.

Take CCAATTAG: the binding signal was 0.188 ± 0.014 E-score.

AGAGATAT: the binding signal worked out at 0.335 ± 0.0776 E-score.

As to TATGCATA, the binding signal is 0.202 ± 0.0575 E-score.

As to ATACTAGG, the binding signal was determined as 0.275 ± 0.02 E-score.

With ATACTAAC, the binding signal amounted to 0.243 ± 0.00453 E-score.

Regarding ATCTGCCA, the binding signal worked out at 0.187 ± 0.0302 E-score.

In the case of CAGTGAGA, the binding signal amounted to 0.16 ± 0.032 E-score.

For the sequence AGTGATCC, the binding signal was 0.4519 ± 0.00218 E-score.

On to GCGATAGC, for which the binding signal turned out to be 0.165 ± 0.0972 E-score.

Consider GGTATACC, for which the binding signal stood at 0.464 ± 0.0068 E-score.

On to GATACGGA, for which the binding signal was 0.455 ± 0.00852 E-score.

As to CTGATCTC, the binding signal is 0.312 ± 0.016 E-score.

For the sequence GAGATATA, the binding signal was 0.359 ± 0.0685 E-score.

Turning to ACACCCCA, the binding signal is 0.365 ± 0.0445 E-score.

Take ATCCACTG: the binding signal came to 0.152 ± 0.0476 E-score.

Take TACTCGCA: the binding signal was 0.154 ± 0.0249 E-score.

For CGATCCAG, the binding signal is 0.212 ± 0.123 E-score.

For CCGGCATC, the binding signal was 0.201 ± 0.0414 E-score.

With ATCCGGGA, the binding signal was found to be 0.295 ± 0.0471 E-score.

Take TATTATCA: the binding signal was determined as 0.187 ± 0.0898 E-score.

Take GGTTTCGA: the binding signal is 0.172 ± 0.0592 E-score.

Turning to CAAATATC, the binding signal was 0.21 ± 0.0519 E-score.

As to AATACCCC, the binding signal was 0.4268 ± 0.000757 E-score.

For the sequence ATTTGATC, the binding signal came to 0.215 ± 0.0531 E-score.

In the case of CCCCTATC, the binding signal stood at 0.405 ± 0.0204 E-score.

For CAGATCAG, the binding signal is 0.353 ± 0.0153 E-score.

Consider AGTATCAC, for which the binding signal was 0.464 ± 0.0196 E-score.

Consider AACCGATC, for which the binding signal is 0.335 ± 0.00772 E-score.

For AGGTGATC, the binding signal came out at 0.359 ± 0.0112 E-score.

Take CAGGATCC: the binding signal came out at 0.354 ± 0.0257 E-score.

On to AAGATCCC, for which the binding signal is 0.243 ± 0.0194 E-score.

For the sequence ATCAAACC, the binding signal was 0.261 ± 0.00716 E-score.

Turning to CATATGAC, the binding signal is 0.166 ± 0.0391 E-score.

Consider ATCCTTCG, for which the binding signal came out at 0.228 ± 0.0545 E-score.

Consider CGGTATTA, for which the binding signal amounted to 0.368 ± 0.031 E-score.

Turning to CGGGTGTC, the binding signal is 0.439 ± 0.025 E-score.

For ATACCGAT, the binding signal is 0.3532 ± 0.00127 E-score.

Consider AACACCGA, for which the binding signal was found to be 0.228 ± 0.0289 E-score.

As to CACATATA, the binding signal was 0.165 ± 0.0792 E-score.

GGTATTTA: the binding signal was determined as 0.191 ± 0.035 E-score.

In the case of CAGAGATA, the binding signal turned out to be 0.27 ± 0.0194 E-score.

On to ACACGACT, for which the binding signal came out at 0.162 ± 0.0387 E-score.

On to CGAATCGA, for which the binding signal worked out at 0.182 ± 0.0398 E-score.

For the sequence GTATGATA, the binding signal was 0.426 ± 0.00336 E-score.

For ATCCGGCC, the binding signal was determined as 0.316 ± 0.022 E-score.

For the sequence ATCGGTCG, the binding signal was found to be 0.225 ± 0.0271 E-score.

Consider GACACCTA, for which the binding signal turned out to be 0.3565 ± 0.0024 E-score.

For CGTATCGA, the binding signal came to 0.3978 ± 0.00377 E-score.

For the sequence GGATCAGA, the binding signal amounted to 0.414 ± 0.0101 E-score.

In the case of TATCTCAA, the binding signal stood at 0.329 ± 0.0572 E-score.

For the sequence GATCAATA, the binding signal was 0.291 ± 0.0232 E-score.

As for GATCTATA, the binding signal is 0.298 ± 0.0183 E-score.

Turning to ATCGTTGG, the binding signal is 0.205 ± 0.01 E-score.

For the sequence AGCATATA, the binding signal was found to be 0.239 ± 0.0331 E-score.

For ATACGGTC, the binding signal worked out at 0.256 ± 0.0328 E-score.

For the sequence ATCATGAC, the binding signal amounted to 0.197 ± 0.0404 E-score.

In the case of CCGGATAA, the binding signal is 0.299 ± 0.0306 E-score.

In the case of CGATACCG, the binding signal worked out at 0.45 ± 0.0109 E-score.

Consider GGTATTGA, for which the binding signal was determined as 0.3862 ± 0.0022 E-score.

For AGTATACC, the binding signal was found to be 0.389 ± 0.0206 E-score.

CTGATCCA: the binding signal was determined as 0.357 ± 0.0346 E-score.

ATATGATC: the binding signal amounted to 0.378 ± 0.0179 E-score.

Regarding AGCGGGAT, the binding signal came to 0.289 ± 0.0282 E-score.

As to CCTATCTC, the binding signal is 0.227 ± 0.035 E-score.

As to CTGTATCC, the binding signal was 0.387 ± 0.0293 E-score.

For the sequence AAAGTATC, the binding signal was 0.413 ± 0.0634 E-score.

ATCCTTTC: the binding signal is 0.212 ± 0.0474 E-score.

For ATATCTCA, the binding signal amounted to 0.391 ± 0.0526 E-score.

Turning to ATCACCGA, the binding signal came out at 0.251 ± 0.0115 E-score.

Consider CCAGATGA, for which the binding signal worked out at 0.203 ± 0.0127 E-score.

With AACCGTAT, the binding signal was found to be 0.275 ± 0.0195 E-score.

With GGCGATCA, the binding signal was 0.338 ± 0.00739 E-score.

Take CGATATGC: the binding signal was 0.428 ± 0.00624 E-score.

GCCTATCA: the binding signal amounted to 0.289 ± 0.00848 E-score.

As for GCTATCAC, the binding signal was determined as 0.357 ± 0.0605 E-score.

Take CGAAGATA: the binding signal is 0.325 ± 0.0496 E-score.

Turning to GAGGATCC, the binding signal is 0.366 ± 0.0159 E-score.

On to CAATGACA, for which the binding signal was found to be 0.198 ± 0.0712 E-score.

As for GACGGATA, the binding signal was determined as 0.35 ± 0.0364 E-score.
